# Data as given in ChEMBL document CHEMBL2218924, “A broad activity screen in support of a chemogenomic map for kinase signalling research and drug discovery” (Biochem J, 2013).
# Biological target: PAS domain-containing serine/threonine-protein kinase (Homo sapiens) (UniProt Q96RG2)
# Conditions: at 1 µM
# PAS domain-containing serine/threonine-protein kinase (Homo sapiens), sequence (Q96RG2 whole entry, the tested form may be a part): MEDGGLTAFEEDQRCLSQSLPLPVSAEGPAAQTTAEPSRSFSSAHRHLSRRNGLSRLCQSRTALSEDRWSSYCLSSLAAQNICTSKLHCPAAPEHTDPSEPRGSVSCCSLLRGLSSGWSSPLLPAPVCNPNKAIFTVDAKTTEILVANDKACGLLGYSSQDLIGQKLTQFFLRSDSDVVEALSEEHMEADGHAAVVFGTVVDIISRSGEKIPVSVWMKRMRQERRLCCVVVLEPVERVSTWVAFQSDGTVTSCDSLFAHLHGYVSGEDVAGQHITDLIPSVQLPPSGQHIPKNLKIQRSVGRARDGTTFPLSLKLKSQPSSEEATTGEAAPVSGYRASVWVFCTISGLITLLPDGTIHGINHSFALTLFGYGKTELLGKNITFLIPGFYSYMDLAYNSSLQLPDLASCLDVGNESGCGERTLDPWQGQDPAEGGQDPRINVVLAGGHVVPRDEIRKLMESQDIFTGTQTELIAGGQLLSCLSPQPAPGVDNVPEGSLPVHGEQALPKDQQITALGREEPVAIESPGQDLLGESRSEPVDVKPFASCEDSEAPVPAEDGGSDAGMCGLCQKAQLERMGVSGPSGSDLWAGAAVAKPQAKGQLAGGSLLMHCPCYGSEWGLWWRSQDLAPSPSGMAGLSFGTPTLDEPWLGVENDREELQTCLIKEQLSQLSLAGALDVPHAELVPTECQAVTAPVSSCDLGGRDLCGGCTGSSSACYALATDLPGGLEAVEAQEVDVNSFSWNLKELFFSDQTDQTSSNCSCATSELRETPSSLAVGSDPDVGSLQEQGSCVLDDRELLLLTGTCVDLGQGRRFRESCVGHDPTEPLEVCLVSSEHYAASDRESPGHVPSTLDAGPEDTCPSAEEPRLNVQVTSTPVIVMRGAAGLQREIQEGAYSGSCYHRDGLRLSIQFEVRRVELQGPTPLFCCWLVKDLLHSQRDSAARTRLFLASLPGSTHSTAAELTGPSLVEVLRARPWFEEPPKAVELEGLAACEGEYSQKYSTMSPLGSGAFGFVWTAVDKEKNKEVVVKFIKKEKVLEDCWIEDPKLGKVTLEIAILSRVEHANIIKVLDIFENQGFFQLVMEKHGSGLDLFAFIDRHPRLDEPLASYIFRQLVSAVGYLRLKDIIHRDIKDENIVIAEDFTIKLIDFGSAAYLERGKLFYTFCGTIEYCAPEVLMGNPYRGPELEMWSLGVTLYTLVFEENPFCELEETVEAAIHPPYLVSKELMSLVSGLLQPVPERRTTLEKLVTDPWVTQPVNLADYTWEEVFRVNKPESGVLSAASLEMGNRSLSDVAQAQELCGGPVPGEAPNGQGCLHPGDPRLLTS
row,Compound,residual activity [%]
1,COc1ccc(Cl)cc1NC(=O)Nc1cc(C)nc2ccccc12,98
2,CSc1nc(-c2ccc(F)cc2)c(-c2ccnc(NC(C)c3ccccc3)c2)[nH]1 (stereo not drawn),95
3,Nc1cccc(-c2cc3c(Oc4cccc(O)c4)ncnc3[nH]2)c1,123
4,CNc1cc2c(Nc3cccc(Br)c3)ncnc2cn1,128
5,CC(C)N(CCC(=O)c1ccc2ccccc2c1)Cc1ccccc1,126
6,O=c1cc(N2CCNCC2)oc2c(-c3ccccc3)cccc12,148
7,O=C(Nc1cccc(Nc2nccc(Nc3cccc(C(F)(F)F)c3)n2)c1)C1CC1,75
8,O=S(=O)(NCCNC/C=C/c1ccc(Br)cc1)c1cccc2cnccc12,141
9,O=S(=O)(c1cccc2cnccc12)N1CCCNCC1,83
10,CCCCc1c(-c2ccc(O)cc2)[nH]c2nccnc12,146
11,CC(C)n1cnc2/c(=N/c3cccc(Cl)c3)nc(NCCO)[nH]c21,113
12,c1ccc(-c2cnc(Nc3ccc(OCCN4CCCC4)cc3)s2)cc1,81
13,O=C1NC(=O)c2c1c1c3ccccc3[nH]c1n1cncc21,57
14,O=C(CCCc1ccc(-c2ccccc2F)cc1)Nc1ccc(O)cc1,102
15,Cc1ccc(S(=O)(=O)/C=C/C#N)cc1,82
16,O=C1NC(=O)/C(=C/c2ccc3c(c2)OC(F)(F)O3)S1,81
17,CCN(CC)CCNC(=O)c1c(C)[nH]c(/C=C2\C(=O)Nc3ccc(Cl)cc32)c1C,70
18,COc1cc2ncnc(Nc3ccc(O)c(Br)c3)c2cc1OC,73
19,O=C1c2ccccc2-[n+]2ccc3c([nH]c4ccccc43)c21,147

row,Compound,residual activity [%]
1,NCCNc1ncc(C(N)=O)c(Nc2cccc(C(F)(F)F)c2)n1,114
2,Cn1cnc2cc3c(Nc4cccc(Br)c4)ncnc3cc21,82
3,CN([C@@H](Cc1ccc(OS(=O)(=O)c2cccc3cnccc23)cc1)C(=O)N1CCN(c2ccccc2)CC1)S(=O)(=O)c1cccc2cnccc12,79
4,CC(=O)O/N=C1\C(=C2\C(=O)Nc3cc(Br)ccc32)Nc2ccccc21,93
5,CO[C@@H]1[C@H](N(C)C(=O)c2ccccc2)C[C@H]2O[C@]1(C)n1c3ccccc3c3c4c(c5c6ccccc6n2c5c31)C(=O)NC4,85
6,CC(=O)c1ccc(N2CCOCC2)cc1O,127
7,COc1ccc(OC)c2c(=S)c3ccccc3[nH]c12,108
8,NC(=O)Nc1sc(-c2ccc(F)cc2)cc1C(N)=O,107
9,COc1cc2ncc(-c3ccccc3)nc2cc1OC,90
10,Nc1nccc(-c2c(-c3ccc(F)cc3)ncn2C2CCNCC2)n1,129
11,Cn1sc(=O)n(Cc2ccccc2)c1=O,100
12,CC(C)n1cnc2c(NCc3ccccc3)nc(NCCCO)nc21,131
13,CCN(CC)C(=O)c1ccc(Nc2nc(OCC3CCCCC3)c3nc[nH]c3n2)cc1,135
14,Nc1n[nH]c2nnc(-c3c(-c4ccccc4)nn4ccccc34)cc12,104
15,O=[N+]([O-])c1ccc(-c2nc(-c3ccc(F)cc3)c(-c3ccncc3)[nH]2)cc1,126
16,O=C1NC(=O)c2c1c1c3ccccc3[nH]c1c1[nH]c3cc(Br)ccc3c21,89
17,Cc1nc2cc3nc(-c4cccs4)cnc3cc2n1C,98
18,O=c1cc(-c2cccc3c2Sc2ccccc2S3)oc(N2CCOCC2)c1,109
19,CCOC(=O)c1c(C)[nH]c(/C=C2\C(=O)Nc3ccccc32)c1C,93
